The structures appear in SMILES notation. Records with an inconclusive call do not appear. The source made the active and inactive calls. The calls were made as follows, unless noted: active = hit-call score of the fitted dose curve at least 0.9, where 1 is the maximum; inactive = score below 0.9.

A short description of assay [1]: ATG_TAL_CIS: Attagene CIS-FACTORIAL HepG2 Assay for human TAL Basal Promoter (AID 2282966).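 Also: background control endpoint measuring basal TAL promoter reporter mRNA not a specific factor.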 Particulars: HepG2 Attagene cis-factorial TAL promoter reporter; actives raise or lower the signal. The method in brief:
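Steps: transfect HepG2 with multiple reporter transcription units; dose 24 h; isolate RNA, reverse-transcribe, PCR-amplify, label with 6-FAM, digest with HpaI; resolve by capillary electrophoresis. Bidirectional fitting against DMSO baseline.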

A short description of assay [2]: ATG_TGFb_CIS: Attagene CIS-FACTORIAL HepG2 Assay for human Transforming Growth Factor (TGF) (AID 2282967). As to conditions: HepG2 Attagene CIS TGFb reporter, mRNA transcription; actives raise or lower the signal. The method, boiled down:
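Liver HepG2 line, cis-factorial reporter panel, 24 h dosing. Quantitation: RT-PCR products labeled with 6-FAM, cut with HpaI, resolved by capillary electrophoresis; DMSO-referenced bidirectional analysis.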

The nature of assay [3]: ATG_VDRE_CIS: Attagene CIS-FACTORIAL HepG2 Assay for human Vitamin D Receptor Element (VDRE) (AID 2282968). As to conditions: HepG2 VDRE cis-reporter transcription, actives raise or lower the signal. The method in brief: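 Transiently transfected HepG2 cells carrying cis-regulated reporter transcription units were exposed for 24 h. Reporter mRNA was measured by RT-PCR with fluorescent labelling and capillary electrophoresis, and fitted in both directions against DMSO.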

The target in assay [4] is Nuclear receptor subfamily 1 group I member 3 (Homo sapiens) (UniProt Q14994). In words: ATG_CAR_TRANS: Attagene TRANS-FACTORIAL HepG2 Assay for human Constitutive Androstane Receptor (CAR) (AID 2282969; active = hit-call score of the fitted dose curve at least 0.9, where 1 is the maximum;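 also: activators raise reporter mRNA above DMSO so AC50 marks induction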). As to conditions: HepG2 Attagene TRANS-FACTORIAL CAR reporter. The method in brief:
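HepG2 cells transiently transfected with GAL4-UAS reporter units; TRANS format reads activity of exogenous chimeric NR-Gal4 protein. After 24 h dosing, reporter mRNA quantified by RT-PCR, 6-FAM labelling and capillary electrophoresis; gain of signal fitted against DMSO.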

The target in assay [5] is X-box-binding protein 1 (Homo sapiens) (UniProt P17861). Nature of the assay: ATG_Xbp1_CIS: Attagene CIS-FACTORIAL HepG2 Assay for human X-box Binding Protein 1 (XBP1) (AID 2282972). Particulars: HepG2 XBP1 cis-element reporter, Attagene multiplex; actives raise or lower the signal. The method in brief:
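HepG2, transient MRTU transfection (cis-promoter driven), 24 h compound exposure. Total RNA → oligo(dT) RT → PCR → 6-FAM labeling → HpaI cut → CE. Bidirectional fit vs DMSO.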

The nature of assay [6]: ATG_GAL4_TRANS: Attagene TRANS-FACTORIAL HepG2 Assay for GAL4 (Internal Marker) (AID 2282976; active = hit-call score of the fitted dose curve at least 0.9, where 1 is the maximum). As to conditions: HepG2 Attagene TRANS GAL4 internal marker reporter. The method in brief:
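Liver HepG2 line bearing multiplexed GAL4-UAS reporter constructs; 24 h chemical treatment. Transcripts were quantified as fluorescent fragments on capillary electrophoresis after RT-PCR and HpaI cut, with activity fitted upward from DMSO.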

Assay [7] addresses Glucocorticoid receptor (Homo sapiens) (UniProt P04150). In words: ATG_GR_TRANS: Attagene TRANS-FACTORIAL HepG2 Assay for human Glucocorticoid Receptor (GR) (AID 2282978; active = hit-call score of the fitted dose curve at least 0.9, where 1 is the maximum;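 also: activators score as hits since higher reporter transcript over DMSO is fitted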). Particulars: HepG2 Attagene TRANS GR reporter, mRNA transcription. The method in brief: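 Measurement of GAL4-UAS-driven reporter mRNA in human HepG2 liver cells 24 h post-dosing, using RT-PCR with fluorescent labelling and capillary electrophoresis; the transfected constructs report exogenous NR-GAL4 chimera activity, fitted upward against DMSO.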

For assay [8], the target named is Bile acid receptor (Homo sapiens) (UniProt Q96RI1). Nature of the assay: ATG_FXR_TRANS: Attagene TRANS-FACTORIAL HepG2 Assay for Farnesoid X Receptor (FXR) (AID 2282979; active = hit-call score of the fitted dose curve at least 0.9, where 1 is the maximum;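 also: hits raise reporter mRNA above DMSO so AC50 marks FXR activation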). Particulars: HepG2 Attagene TRANS FXR-GAL4 reporter transcription. The method in brief: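 After 24 h chemical treatment of transfected HepG2 cells, GAL4-UAS reporter transcripts driven by an exogenous FXR-GAL4 fusion were measured by RT-PCR and capillary electrophoresis. Increases over DMSO were fitted.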
Chain of Bile acid receptor (Homo sapiens) (Q96RI1 whole entry, looked up, the tested form may be a part): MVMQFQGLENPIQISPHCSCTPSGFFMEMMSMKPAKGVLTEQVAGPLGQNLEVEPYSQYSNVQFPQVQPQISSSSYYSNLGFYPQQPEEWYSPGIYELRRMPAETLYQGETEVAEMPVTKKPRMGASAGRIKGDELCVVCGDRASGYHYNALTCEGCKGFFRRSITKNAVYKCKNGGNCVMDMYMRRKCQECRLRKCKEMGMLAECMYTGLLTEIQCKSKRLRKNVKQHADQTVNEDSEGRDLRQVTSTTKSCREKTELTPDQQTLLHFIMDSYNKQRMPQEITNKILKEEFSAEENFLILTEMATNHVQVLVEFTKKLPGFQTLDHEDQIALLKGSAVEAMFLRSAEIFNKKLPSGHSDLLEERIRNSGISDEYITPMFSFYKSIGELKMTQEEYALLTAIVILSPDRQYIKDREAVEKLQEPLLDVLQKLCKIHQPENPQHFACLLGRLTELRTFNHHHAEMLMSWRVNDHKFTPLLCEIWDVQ

Assay [9] addresses Oxysterols receptor LXR-alpha (Homo sapiens) (UniProt Q13133). Nature of the assay: ATG_LXRa_TRANS: Attagene TRANS-FACTORIAL HepG2 Assay for human Liver X Receptor alpha (LXRa) (AID 2282980; active = hit-call score of the fitted dose curve at least 0.9, where 1 is the maximum). Particulars: HepG2 Attagene TRANS reporter, LXRa transactivation. The method, boiled down: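 In this multiplexed TRANS system, compounds act on HepG2 cells carrying GAL4-UAS reporter units and a receptor-GAL4 fusion for 24 h. Induced reporter RNA is amplified, fluorescently labelled and sized by capillary electrophoresis, with DMSO as baseline.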

Assay [10] can be described thus: ATG_M_06_TRANS: Attagene TRANS-FACTORIAL HepG2 Assay for M06 Transcription Factor (Internal Marker) (AID 2282983; active = hit-call score of the fitted dose curve at least 0.9, where 1 is the maximum;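 also: reporter transcript level by RT-PCR then capillary electrophoresis fluorescence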). Particulars: HepG2 Attagene TRANS M06 internal marker reporter. The method, boiled down: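 Internal-marker background readout from a multiplexed TRANS reporter system in HepG2; 24 h dosing; mRNA induction quantified by RT-PCR plus capillary electrophoresis fluorescence; DMSO as negative control and baseline.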

A short description of assay [11]: ATG_M_32_TRANS: Attagene TRANS-FACTORIAL HepG2 Assay for M32 Transcription Factor (Internal Marker) (AID 2282984; active = hit-call score of the fitted dose curve at least 0.9, where 1 is the maximum;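 also: transcript level of a background control reporter unit measured by RT-PCR and capillary electrophoresis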). As to conditions: HepG2 Attagene TRANS M32 internal marker reporter. The method, boiled down: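 HepG2 cells transiently transfected with GAL4-UAS reporter units, dosed for 24 hours. Reporter mRNA quantified by RT-PCR, 6-FAM labelling, HpaI digestion and capillary electrophoresis; internal-marker signal fitted upward relative to DMSO.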

Assay [12] addresses Nuclear receptor subfamily 4 group A member 2 (Homo sapiens) (UniProt P43354). In words: ATG_NURR1_TRANS: Attagene TRANS-FACTORIAL HepG2 Assay for human Nuclear Receptor Related Protein 1 (NURR1) (AID 2282985; active = hit-call score of the fitted dose curve at least 0.9, where 1 is the maximum). Particulars: HepG2 Attagene TRANS reporter, mRNA readout. The method, boiled down:
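HepG2 cells transiently transfected with NURR1-Gal4 chimera and GAL4-UAS reporter units; after 24 hr compound exposure, reporter mRNA quantified by RT-PCR and capillary electrophoresis; gain of signal fitted against DMSO.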

Assay [13] has as its target Transcriptional activator Myb (Homo sapiens) (UniProt P10242). Nature of the assay: ATG_Myb_CIS: Attagene CIS-FACTORIAL HepG2 Assay for human Myeloblastosis (Myb) Proto-Oncogene Transcription Factor (AID 2282986). As to conditions: HepG2 Attagene CIS-FACTORIAL Myb reporter transcription; actives raise or lower the signal. The method, boiled down: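 Fluorescence signals from capillary electrophoresis of RT-PCR-amplified reporter cDNA give the read-out. Cells: HepG2 transfected with multiple cis-regulated reporter units. Exposure lasts 24 hours; DMSO defines baseline for gain or loss of signal.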

Assay [14] concerns the target Nuclear respiratory factor 1 (Homo sapiens) (UniProt Q16656). Nature of the assay: ATG_NRF1_CIS: Attagene CIS-FACTORIAL HepG2 Assay for human Nuclear Respiratory Factor 1 (NRF1) Orphan Gene (AID 2282987). As to conditions: HepG2 NRF1 cis-element reporter, Attagene multiplex; actives raise or lower the signal. The method in brief: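 Transcriptional reporter readout, one component of a 52-endpoint multiplexed HepG2 panel. Exposure 24 h; mRNA detected via RT-PCR and fluorescent capillary electrophoresis; fitting in both directions against DMSO.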

In assay [15] the target is Estrogen receptor (Homo sapiens) (UniProt P03372). Nature of the assay: ATG_ERa_TRANS: Attagene TRANS-FACTORIAL HepG2 Assay for human Estrogen Receptor alpha (ERa) (AID 2282970; active = hit-call score of the fitted dose curve at least 0.9, where 1 is the maximum). Particulars: HepG2 Attagene TRANS ERa GAL4 reporter, mRNA. The method, boiled down: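 Multiplexed cell-based reporter format in HepG2: chimeric ERa-Gal4 protein drives GAL4-UAS reporter transcription. Fluorescent reporter mRNA quantified by capillary electrophoresis 24 hours after dosing; endpoint fitted as signal gain against DMSO.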
Chain of Estrogen receptor (Homo sapiens) (P03372 whole entry, looked up, the tested form may be a part): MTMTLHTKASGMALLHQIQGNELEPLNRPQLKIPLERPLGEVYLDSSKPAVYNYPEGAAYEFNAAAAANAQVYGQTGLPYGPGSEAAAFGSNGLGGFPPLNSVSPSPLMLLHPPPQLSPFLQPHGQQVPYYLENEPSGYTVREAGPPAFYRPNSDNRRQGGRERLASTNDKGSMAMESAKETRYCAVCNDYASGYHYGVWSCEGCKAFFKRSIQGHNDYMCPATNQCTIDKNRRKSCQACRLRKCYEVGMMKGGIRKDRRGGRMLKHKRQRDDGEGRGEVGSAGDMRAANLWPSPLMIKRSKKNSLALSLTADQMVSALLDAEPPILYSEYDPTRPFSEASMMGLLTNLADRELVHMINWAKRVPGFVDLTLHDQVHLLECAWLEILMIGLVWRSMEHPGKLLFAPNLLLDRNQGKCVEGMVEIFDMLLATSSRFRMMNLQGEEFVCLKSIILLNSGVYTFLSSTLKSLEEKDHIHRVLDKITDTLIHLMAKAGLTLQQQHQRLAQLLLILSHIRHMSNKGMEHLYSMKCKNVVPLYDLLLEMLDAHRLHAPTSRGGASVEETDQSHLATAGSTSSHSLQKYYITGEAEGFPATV

In assay [16] the target is Steroid hormone receptor ERR1 (Homo sapiens) (UniProt P11474). In words: ATG_ERRa_TRANS: Attagene TRANS-FACTORIAL HepG2 Assay for human Estrogen-Related Receptor alpha (ERRa) (AID 2282971; active = hit-call score of the fitted dose curve at least 0.9, where 1 is the maximum). Particulars: HepG2 Attagene TRANS reporter, ERRa transactivation. The method in brief: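 Signal gain relative to DMSO for an ERRa-Gal4 chimeric receptor, read as reporter mRNA by RT-PCR/capillary electrophoresis. Human HepG2 liver cells, transient multiplex reporter transfection, 24 h chemical exposure.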

The target of assay [17] is Estrogen-related receptor gamma (Homo sapiens) (UniProt P62508). Nature of the assay: ATG_ERRg_TRANS: Attagene TRANS-FACTORIAL HepG2 Assay for human Estrogen-Related Receptor gamma (ERRg) (AID 2282977; active = hit-call score of the fitted dose curve at least 0.9, where 1 is the maximum;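 also: hits increase reporter signal over DMSO so potencies reflect activators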). As to conditions: HepG2 Attagene TRANS reporter, ERRg transactivation. The method, boiled down:
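HepG2 cells transiently transfected with multiplexed GAL4-UAS reporter units driven by chimeric NR-Gal4 proteins; 24 h exposure. Reporter mRNA quantified by RT-PCR, fluorescent labelling, HpaI digestion and capillary electrophoresis; gain of signal vs DMSO.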

Assay [18] addresses Hepatocyte nuclear factor 4-alpha (Homo sapiens) (UniProt P41235). In words: ATG_HNF4a_TRANS: Attagene TRANS-FACTORIAL HepG2 Assay for human Hepatocyte Nuclear Factor 4 alpha (HNF4a) (AID 2282982; active = hit-call score of the fitted dose curve at least 0.9, where 1 is the maximum). As to conditions: HepG2 HNF4a transactivation reporter, mRNA readout. The method, boiled down: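 HepG2 cells transiently transfected with HNF4a-Gal4 chimera and GAL4-UAS reporter units, dosed for 24 h. Reporter mRNA measured by RT-PCR, fluorescent primer extension and capillary electrophoresis; gain-of-signal fitted relative to DMSO.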

Chain of Nuclear receptor subfamily 1 group I member 3 (Homo sapiens) (Q14994 whole entry, looked up, the tested form may be a part): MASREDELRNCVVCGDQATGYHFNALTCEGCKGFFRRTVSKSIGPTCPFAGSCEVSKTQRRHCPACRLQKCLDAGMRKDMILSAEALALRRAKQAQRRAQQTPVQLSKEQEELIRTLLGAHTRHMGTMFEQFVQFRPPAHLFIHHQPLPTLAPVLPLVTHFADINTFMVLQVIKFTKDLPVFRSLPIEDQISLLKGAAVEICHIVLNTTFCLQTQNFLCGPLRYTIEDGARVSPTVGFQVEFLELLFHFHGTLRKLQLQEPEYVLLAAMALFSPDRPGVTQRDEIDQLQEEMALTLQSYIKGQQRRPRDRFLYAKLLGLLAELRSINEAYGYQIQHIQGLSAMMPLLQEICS
Chain of Nuclear respiratory factor 1 (Homo sapiens) (Q16656 whole entry, looked up): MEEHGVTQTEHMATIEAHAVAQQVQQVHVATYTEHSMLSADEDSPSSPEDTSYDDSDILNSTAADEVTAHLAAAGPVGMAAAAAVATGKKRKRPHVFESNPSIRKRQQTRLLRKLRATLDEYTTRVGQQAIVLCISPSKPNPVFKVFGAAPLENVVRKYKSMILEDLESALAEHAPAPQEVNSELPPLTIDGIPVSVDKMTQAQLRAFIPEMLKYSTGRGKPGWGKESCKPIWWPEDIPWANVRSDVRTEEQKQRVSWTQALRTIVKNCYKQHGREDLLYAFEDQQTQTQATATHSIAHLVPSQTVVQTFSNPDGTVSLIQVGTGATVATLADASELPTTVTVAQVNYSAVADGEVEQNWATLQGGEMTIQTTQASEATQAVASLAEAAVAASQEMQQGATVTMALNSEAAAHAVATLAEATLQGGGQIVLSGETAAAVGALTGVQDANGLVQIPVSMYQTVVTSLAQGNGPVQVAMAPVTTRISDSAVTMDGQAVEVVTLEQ
Chain of X-box-binding protein 1 (Homo sapiens) (P17861 whole entry, looked up): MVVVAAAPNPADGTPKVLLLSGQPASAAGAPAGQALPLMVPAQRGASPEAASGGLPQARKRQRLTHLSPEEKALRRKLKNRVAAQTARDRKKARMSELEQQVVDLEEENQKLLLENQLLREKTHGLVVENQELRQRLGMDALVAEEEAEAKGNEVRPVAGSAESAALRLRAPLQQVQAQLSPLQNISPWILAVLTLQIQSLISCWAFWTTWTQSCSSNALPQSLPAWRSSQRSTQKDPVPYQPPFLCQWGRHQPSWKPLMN
Chain of Transcriptional activator Myb (Homo sapiens) (P10242 whole entry, looked up): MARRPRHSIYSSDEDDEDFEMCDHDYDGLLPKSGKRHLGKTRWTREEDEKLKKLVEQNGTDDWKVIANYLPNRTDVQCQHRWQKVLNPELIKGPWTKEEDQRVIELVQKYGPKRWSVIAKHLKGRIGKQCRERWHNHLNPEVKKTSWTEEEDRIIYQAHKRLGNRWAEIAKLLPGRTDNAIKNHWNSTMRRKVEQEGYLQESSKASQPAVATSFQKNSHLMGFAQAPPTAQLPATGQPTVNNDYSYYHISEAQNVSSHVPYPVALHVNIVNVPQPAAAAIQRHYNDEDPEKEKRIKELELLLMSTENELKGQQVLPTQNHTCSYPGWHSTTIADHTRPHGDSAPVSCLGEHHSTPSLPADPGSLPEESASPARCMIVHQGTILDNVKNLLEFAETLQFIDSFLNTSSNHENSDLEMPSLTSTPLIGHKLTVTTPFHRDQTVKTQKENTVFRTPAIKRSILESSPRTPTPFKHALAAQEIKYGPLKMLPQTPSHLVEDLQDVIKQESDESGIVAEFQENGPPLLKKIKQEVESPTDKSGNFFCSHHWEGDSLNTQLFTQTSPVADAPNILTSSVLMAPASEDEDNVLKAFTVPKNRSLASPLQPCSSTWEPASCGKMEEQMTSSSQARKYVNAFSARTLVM
Chain of Estrogen-related receptor gamma (Homo sapiens) (P62508 whole entry, looked up, the tested form may be a part): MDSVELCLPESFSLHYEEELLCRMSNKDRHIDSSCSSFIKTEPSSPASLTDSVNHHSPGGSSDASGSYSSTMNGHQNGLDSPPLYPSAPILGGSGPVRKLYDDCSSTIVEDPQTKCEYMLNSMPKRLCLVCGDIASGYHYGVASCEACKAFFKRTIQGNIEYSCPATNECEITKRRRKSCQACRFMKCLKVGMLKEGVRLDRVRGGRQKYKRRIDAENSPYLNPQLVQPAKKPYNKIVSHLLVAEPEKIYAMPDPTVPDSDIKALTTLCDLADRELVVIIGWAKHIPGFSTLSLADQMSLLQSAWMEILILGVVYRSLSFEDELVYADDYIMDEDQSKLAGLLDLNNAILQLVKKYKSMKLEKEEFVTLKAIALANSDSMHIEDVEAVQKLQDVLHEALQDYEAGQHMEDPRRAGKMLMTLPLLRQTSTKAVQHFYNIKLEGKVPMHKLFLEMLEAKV
Chain of Glucocorticoid receptor (Homo sapiens) (P04150 whole entry, looked up, the tested form may be a part): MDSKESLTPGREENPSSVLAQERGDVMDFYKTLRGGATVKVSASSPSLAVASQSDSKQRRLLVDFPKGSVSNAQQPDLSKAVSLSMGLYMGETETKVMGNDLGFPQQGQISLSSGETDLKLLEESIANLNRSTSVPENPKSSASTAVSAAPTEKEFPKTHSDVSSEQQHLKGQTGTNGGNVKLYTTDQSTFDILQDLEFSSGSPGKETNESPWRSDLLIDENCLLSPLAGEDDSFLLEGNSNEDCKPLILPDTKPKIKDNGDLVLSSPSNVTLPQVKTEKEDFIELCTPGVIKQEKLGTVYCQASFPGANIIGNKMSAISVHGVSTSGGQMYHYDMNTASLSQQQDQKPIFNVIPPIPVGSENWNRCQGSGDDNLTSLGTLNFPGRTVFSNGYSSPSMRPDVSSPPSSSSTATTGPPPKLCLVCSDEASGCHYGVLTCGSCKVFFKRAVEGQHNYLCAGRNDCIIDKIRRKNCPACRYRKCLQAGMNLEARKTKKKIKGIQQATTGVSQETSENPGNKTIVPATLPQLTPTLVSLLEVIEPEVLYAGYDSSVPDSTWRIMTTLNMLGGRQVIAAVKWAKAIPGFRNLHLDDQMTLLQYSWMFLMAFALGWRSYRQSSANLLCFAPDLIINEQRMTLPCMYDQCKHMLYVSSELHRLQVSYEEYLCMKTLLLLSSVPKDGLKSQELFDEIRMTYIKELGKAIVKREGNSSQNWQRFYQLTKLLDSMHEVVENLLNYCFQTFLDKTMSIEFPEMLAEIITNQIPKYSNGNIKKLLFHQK
Chain of Oxysterols receptor LXR-alpha (Homo sapiens) (Q13133 whole entry, looked up, the tested form may be a part): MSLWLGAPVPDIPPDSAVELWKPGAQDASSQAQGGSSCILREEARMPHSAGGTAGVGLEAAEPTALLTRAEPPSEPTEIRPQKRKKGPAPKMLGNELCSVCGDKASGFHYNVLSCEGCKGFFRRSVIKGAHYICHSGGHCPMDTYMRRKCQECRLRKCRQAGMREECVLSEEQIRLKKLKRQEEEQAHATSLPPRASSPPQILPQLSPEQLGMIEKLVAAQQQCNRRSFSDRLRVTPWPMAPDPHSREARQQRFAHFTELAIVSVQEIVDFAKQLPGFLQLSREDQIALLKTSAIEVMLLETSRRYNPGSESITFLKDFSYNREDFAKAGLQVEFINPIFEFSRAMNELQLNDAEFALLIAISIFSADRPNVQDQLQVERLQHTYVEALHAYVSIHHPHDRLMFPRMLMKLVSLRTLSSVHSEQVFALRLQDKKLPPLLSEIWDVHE
Chain of Hepatocyte nuclear factor 4-alpha (Homo sapiens) (P41235 whole entry, looked up, the tested form may be a part): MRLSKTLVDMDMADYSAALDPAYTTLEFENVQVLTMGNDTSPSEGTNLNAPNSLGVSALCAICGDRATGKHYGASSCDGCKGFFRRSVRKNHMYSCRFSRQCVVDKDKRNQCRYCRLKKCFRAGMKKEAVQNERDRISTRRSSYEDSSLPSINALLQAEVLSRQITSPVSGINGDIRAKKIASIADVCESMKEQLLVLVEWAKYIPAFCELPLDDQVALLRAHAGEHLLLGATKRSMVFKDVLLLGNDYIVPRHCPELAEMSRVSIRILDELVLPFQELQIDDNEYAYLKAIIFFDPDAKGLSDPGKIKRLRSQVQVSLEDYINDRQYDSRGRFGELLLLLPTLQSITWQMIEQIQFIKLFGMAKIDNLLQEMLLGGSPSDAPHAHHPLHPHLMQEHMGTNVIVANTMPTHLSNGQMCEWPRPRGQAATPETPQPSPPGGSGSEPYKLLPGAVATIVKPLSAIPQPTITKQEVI

As for `C=CC(C)C#N` (stereo not given), the result in [1], in assay [2], in [3], in assay [4], in assay [5] and in [6] was inactive. Moreover, the molecule was called inactive in [7], in assay [8], in [9], in assay [10], in assay [11] and in assay [12]. In addition, the molecule was classed as inactive in assay [13] and in assay [14].
Usually AC50 stands for the midpoint of the concentration-response curve, whichever way the signal moves. On to `COC(=O)C=C(C)CCC=C(C)C`, for which the result in [1], in assay [2], in assay [15], in assay [16], in assay [5] and in assay [17] was inactive. For the same molecule, the molecule was classed as inactive in [9], in assay [18], in assay [10], in assay [11], in [13] and in assay [14]. Also, in assay [3], the concentration at half-maximal activity (AC50) is 10.5 µM (active).
Take `CCN(CCC#N)c1ccc(N=Nc2ccc([N+](=O)[O-])cc2)cc1`: the molecule was called inactive in assay [1], in assay [2], in assay [3], in assay [4], in assay [5] and in [6]. Moreover, the call in [17], in assay [8], in assay [10], in assay [11], in [13] and in [14] was inactive.
As to `CCN(CC)C(=O)N(CC)CC`, the molecule was classed as inactive in [1], in assay [2], in [3], in assay [4], in assay [5] and in assay [8]. Moreover, the result in [10], in [11], in assay [13] and in [14] was inactive.
On to `C=C[Si]1(C)O[Si](C)(C=C)O[Si](C)(C=C)O[Si](C)(C=C)O1` (stereo not given), for which the result in assay [1], in assay [2], in assay [3], in assay [4], in assay [13] and in assay [14] was inactive.
As for `CCCCCCCCN1CCCC1=O`, the molecule was called inactive in assay [1], in assay [2], in [3], in assay [4], in [5] and in [7]. For the same molecule, the molecule was called inactive in assay [8], in [10], in assay [13] and in assay [14].

The values are drawn from PubChem BioAssay (EPA / NIEHS).
